For some of these results: Potency and affinity values are given separately.
Key:
Set-up in all cases: scale not given: direction of the effect not stated beside the values
[1] = target: Protein translocase subunit SecA (Escherichia coli (strain K12)) (UniProt P10408); assay: Assay to Identify E. coli SecA ATPase Inhibitors; assay type: functional; conditions: 30 µM
[2] = target: T1, Ubiquitin-activating enzyme e1, putative (Leishmania donovani (strain BPK282A1)) (UniProt E9BSI1); assay: Leishmania donovani Ubiquitin Activating Enzyme (LdE1); assay type: functional; conditions: 30 µM
T1 sequence (whole entry): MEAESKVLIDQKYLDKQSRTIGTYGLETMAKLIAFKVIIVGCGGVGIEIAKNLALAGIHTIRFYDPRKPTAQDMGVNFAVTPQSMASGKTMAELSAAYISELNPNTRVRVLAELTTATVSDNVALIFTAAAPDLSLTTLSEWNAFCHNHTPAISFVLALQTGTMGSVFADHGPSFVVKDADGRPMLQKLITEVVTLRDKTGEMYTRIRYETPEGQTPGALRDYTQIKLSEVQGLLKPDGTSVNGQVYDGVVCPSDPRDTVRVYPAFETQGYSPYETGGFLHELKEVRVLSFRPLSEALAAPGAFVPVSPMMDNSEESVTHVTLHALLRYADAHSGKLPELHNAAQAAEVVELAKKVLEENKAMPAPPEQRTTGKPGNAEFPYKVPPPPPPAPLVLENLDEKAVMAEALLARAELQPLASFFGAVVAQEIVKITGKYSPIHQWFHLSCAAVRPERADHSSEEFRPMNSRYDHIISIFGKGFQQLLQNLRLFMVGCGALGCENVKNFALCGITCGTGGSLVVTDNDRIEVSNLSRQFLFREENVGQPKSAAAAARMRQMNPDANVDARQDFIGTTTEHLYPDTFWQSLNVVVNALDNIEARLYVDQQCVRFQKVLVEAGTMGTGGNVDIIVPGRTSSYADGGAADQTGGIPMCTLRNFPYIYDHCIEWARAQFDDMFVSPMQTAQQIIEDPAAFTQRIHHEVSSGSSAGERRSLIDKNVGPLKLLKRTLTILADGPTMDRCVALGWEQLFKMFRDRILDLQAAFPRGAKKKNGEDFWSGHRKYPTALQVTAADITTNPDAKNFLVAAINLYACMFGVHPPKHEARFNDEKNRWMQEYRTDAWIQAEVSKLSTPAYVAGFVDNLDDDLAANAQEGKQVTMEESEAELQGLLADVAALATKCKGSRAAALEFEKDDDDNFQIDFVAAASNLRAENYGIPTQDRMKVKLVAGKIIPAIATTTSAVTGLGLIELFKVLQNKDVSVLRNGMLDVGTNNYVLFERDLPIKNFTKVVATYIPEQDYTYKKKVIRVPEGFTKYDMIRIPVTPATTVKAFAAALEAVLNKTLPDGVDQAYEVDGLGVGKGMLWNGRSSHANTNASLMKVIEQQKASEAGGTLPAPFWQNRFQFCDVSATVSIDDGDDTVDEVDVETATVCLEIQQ

[3] = target: AMP-activated protein kinase, AMPK (Homo sapiens) (UniProt P54646+O43741+P54619+Q9UGJ0+Q9Y478+Q13131+Q9UGI9); assay: AMP-dependent Kinase enzyme assay. An in vitro enzyme assay that detects ADP turnover that is directly proportional to AMPK activity. This uses naive AMPK that is activated during the assay with MK-8722; assay type: functional; conditions: 30 µM
[4] = target: Sialic acid-binding Ig-like lectin 9 (Homo sapiens) (UniProt Q9Y336); assay: Hs-Siglec9 ALPHAscreen SOP 20170721; conditions: 10 µM
Trypanosoma cruzi = assay: Trypanosoma cruzi phosphomannomutase and mannose-1-phosphate guanylyltransferase assay; assay type: functional; conditions: 10 µM
[5] = target: T2, Arginase-2, mitochondrial (Homo sapiens) (UniProt P78540); assay: in vitro enzyme assay to detect the production of urea directly proportional to the activity of Arginase II; assay type: functional; conditions: 33.3 µM; also: in the data most compounds retested in dose-response had high values
T2 sequence (whole entry): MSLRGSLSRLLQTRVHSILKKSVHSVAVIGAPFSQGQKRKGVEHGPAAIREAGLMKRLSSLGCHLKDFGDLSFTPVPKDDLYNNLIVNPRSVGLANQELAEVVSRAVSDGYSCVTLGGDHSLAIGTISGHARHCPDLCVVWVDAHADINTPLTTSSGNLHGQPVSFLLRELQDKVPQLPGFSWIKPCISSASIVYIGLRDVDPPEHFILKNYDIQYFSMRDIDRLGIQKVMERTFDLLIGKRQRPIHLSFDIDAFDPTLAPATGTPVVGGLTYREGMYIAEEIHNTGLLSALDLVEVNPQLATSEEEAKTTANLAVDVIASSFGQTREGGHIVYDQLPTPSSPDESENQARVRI

[6] = target: T3, Proteasome subunit beta (Trypanosoma cruzi) (UniProt O96673); assay: Trypanosoma cruzi proteasome chymotrypsin-like activity (TcProtChymo) assay.; also: in the data most compounds retested in dose-response had high values; assay type: functional; conditions: 9.37 µM
T3 sequence (whole entry): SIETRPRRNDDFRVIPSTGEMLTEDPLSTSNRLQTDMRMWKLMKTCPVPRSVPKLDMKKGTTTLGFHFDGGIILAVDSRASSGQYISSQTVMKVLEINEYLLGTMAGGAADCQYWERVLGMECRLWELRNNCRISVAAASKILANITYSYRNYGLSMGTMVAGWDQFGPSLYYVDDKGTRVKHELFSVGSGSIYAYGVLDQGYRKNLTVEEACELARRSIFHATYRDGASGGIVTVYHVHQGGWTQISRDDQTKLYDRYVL

Homo sapiens = organism: Homo sapiens; assay: To identify inhibition of the IFN signalling (Jak-Stat) pathway via expression of an eGFP reporter gene under the control of an IFN-stimulated response element (ISRE) containing MxA promoter.; assay type: functional; conditions: 30 µM
[7] = target: T4, Tyrosyl-tRNA synthetase, putative (Trypanosoma cruzi (strain CL Brener)) (UniProt Q4DSP6); assay: Trypanosoma cruzi tyrosyl tRNA synthetase (TcYRS) _High Tyrosine SOP; assay type: functional; conditions: 30 µM; also: in the data most compounds retested in dose-response had high values
T4 sequence (whole entry): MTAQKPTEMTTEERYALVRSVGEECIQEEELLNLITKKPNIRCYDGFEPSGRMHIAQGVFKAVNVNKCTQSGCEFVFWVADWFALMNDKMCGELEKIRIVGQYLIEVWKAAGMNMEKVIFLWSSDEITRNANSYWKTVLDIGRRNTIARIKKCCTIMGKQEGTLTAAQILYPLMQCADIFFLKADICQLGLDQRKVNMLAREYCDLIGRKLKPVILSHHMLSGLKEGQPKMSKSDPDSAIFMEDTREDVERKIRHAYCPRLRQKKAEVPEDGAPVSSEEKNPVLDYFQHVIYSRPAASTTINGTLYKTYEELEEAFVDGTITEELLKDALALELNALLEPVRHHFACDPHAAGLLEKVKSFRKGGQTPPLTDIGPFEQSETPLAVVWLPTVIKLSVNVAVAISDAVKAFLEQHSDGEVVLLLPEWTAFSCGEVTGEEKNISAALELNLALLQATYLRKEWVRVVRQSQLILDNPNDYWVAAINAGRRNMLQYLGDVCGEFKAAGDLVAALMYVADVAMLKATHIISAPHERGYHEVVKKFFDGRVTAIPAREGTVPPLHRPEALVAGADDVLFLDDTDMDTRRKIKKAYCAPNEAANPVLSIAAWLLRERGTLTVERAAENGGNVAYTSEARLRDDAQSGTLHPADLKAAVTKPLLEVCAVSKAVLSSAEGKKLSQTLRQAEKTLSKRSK

[8] = target: T4, Tyrosyl-tRNA synthetase, putative (Trypanosoma cruzi (strain CL Brener)); assay: Trypanosoma cruzi tyrosyl tRNA synthetase (TcYRS) SOP; assay type: functional; conditions: 30 µM
[9] = target: Chromo domain-containing protein 1 (Saccharomyces cerevisiae (strain ATCC 204508 / S288c) (Baker's yeast)) (UniProt P32657); assay: ScCHD-1 Enzyme Inhibition Assay; assay type: functional; conditions: 30 µM; also: in the data most compounds retested in dose-response had high values
Sequence of Chromo domain-containing protein 1 (Saccharomyces cerevisiae (strain ATCC 204508 / S288c) (Baker's yeast)) (P32657 whole entry, the tested form may be a part): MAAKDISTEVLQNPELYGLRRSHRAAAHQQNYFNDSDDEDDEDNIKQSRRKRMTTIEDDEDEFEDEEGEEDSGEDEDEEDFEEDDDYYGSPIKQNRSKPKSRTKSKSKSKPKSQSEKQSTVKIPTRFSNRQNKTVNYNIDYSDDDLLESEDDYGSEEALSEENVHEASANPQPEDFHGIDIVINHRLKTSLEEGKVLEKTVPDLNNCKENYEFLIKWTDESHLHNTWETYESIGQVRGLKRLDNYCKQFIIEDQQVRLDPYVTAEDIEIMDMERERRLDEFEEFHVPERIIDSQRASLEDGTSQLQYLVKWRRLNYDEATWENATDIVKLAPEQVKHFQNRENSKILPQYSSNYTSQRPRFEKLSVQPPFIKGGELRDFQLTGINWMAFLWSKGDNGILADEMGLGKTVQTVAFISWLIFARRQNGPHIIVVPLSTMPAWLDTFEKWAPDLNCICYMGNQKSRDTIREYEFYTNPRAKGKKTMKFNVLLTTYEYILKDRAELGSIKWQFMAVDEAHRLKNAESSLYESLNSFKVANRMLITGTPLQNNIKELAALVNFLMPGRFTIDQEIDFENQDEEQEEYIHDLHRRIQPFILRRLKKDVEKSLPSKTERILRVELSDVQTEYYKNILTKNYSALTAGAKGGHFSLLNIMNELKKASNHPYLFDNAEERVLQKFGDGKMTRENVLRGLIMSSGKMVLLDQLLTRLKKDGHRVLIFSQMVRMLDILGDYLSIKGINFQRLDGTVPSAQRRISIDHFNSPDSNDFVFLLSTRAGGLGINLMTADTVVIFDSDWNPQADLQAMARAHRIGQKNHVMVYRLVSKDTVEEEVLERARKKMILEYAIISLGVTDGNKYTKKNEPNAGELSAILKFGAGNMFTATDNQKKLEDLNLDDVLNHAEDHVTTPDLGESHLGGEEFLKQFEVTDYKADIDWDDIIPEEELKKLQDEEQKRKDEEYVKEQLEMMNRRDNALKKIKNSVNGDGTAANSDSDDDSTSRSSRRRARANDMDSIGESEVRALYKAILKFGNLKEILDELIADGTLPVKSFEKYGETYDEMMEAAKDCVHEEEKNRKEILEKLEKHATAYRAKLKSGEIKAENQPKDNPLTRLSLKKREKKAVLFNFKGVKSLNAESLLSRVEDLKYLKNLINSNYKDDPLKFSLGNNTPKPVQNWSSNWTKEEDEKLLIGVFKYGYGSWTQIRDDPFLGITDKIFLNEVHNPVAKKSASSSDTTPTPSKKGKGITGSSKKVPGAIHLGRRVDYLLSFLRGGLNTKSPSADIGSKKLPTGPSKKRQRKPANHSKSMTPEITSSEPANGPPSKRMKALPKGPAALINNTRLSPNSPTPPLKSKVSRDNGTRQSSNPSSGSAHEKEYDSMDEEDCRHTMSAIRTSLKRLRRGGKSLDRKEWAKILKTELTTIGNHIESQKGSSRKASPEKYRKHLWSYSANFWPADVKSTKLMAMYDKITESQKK

Sequence of Sialic acid-binding Ig-like lectin 9 (Homo sapiens) (Q9Y336 whole entry): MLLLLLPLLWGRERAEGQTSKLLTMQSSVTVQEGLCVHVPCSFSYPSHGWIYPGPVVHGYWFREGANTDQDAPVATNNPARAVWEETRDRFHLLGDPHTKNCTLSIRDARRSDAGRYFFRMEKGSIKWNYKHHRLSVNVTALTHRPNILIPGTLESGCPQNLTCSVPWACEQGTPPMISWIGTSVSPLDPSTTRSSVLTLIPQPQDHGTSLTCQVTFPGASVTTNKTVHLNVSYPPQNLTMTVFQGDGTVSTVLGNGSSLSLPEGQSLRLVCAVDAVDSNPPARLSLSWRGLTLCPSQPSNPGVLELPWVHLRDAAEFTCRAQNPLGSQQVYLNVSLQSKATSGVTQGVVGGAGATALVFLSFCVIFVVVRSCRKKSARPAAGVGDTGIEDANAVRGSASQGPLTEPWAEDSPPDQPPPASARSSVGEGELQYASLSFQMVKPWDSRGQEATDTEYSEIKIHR
Sequence of Protein translocase subunit SecA (Escherichia coli (strain K12)) (P10408 whole entry): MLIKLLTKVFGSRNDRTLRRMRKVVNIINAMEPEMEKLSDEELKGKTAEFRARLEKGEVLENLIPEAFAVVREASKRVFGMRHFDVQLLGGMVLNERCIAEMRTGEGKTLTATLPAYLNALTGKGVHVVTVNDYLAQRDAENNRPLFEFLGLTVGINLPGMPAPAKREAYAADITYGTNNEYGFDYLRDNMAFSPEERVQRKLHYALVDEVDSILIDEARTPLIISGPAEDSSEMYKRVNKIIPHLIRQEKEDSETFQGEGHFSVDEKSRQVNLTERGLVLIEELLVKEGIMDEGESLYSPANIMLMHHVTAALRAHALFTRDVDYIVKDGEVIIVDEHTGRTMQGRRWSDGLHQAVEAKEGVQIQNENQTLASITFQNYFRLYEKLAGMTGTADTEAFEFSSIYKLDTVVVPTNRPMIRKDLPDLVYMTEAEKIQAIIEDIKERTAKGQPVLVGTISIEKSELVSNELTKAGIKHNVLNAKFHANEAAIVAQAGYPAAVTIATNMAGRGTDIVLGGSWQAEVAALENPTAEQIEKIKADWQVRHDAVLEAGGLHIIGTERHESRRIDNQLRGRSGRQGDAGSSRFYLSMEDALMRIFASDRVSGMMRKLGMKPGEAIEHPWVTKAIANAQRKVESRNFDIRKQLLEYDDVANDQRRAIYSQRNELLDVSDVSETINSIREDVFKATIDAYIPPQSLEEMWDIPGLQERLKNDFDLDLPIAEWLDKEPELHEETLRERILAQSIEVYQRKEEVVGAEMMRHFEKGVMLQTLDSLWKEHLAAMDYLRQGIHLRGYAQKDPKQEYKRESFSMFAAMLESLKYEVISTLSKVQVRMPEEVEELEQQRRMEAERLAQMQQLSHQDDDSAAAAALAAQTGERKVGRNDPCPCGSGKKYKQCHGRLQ

Structure (SMILES)	Percent Effect [1]	Percent Effect [2]	Percent Effect [3]	Percent Effect [4]	Percent Effect (Trypanosoma cruzi)	Percent Effect [5]	Percent Effect [6]	Percent Effect (Homo sapiens)	Percent Effect [7]	Percent Effect [8]	Percent Effect [9]
O=C(c1ccc2c(c1)CCC2)N1C[C@@H](CN2CCOCC2)[C@@H](CO)C1	-4.64%	2.67%	1.02%	21.3%	-6.52%	0%	1.22%	0.733%	3.83%	3.7%	-3.15%
O=C([C@@H]1C[C@H]2[C@H](CCN2Cc2nccs2)O1)N1CCOCC1	-0.787%	8.11%	1.14%	-3.79%	-2.15%	0.833%	19%	11.3%	10.9%	13.4%	8.93%
COc1ccc(-c2nnc(SC(C)C(=O)NCC(C)C)[nH]2)c(OC)c1 (stereo not given)	-3.62%	10.5%	2.87%	6.11%	1.27%	-3.55%	13.5%	91.3%	3.19%	18.2%	2.44%
Cc1cc(C)n(CC2CCCCN2Cc2cscn2)n1 (stereo not given)	-3.65%	13%	-3.15%	14.9%	-1.27%	4.42%	7.52%	12.4%	7.62%	11.8%	-10.8%
CCOCCn1c(=O)[nH]c2cc(C(=O)N(C)CCc3cn[nH]c3)ccc21	0.265%	16.2%	4.85%	14.1%	5.6%	22.4%	17.8%	13%	3.7%	12.2%	-7.29%
CS(=O)(=O)NC1CCCN(C(=O)NCc2cccnc2)C1 (stereo not given)	-2.71%	15.6%	3.96%	1.09%	2.25%	1.9%	14.2%	-2.36%	7.62%	18.8%	-11.9%
COc1cc(CNC(=O)c2c(C)noc2C(C)C)ccn1	-2.87%	26%	-8.18%	3.15%	3.75%	3.92%	10.8%	9.63%	10.7%	21.9%	-10.2%
Cc1ccccc1C(=O)Nc1cnn(CC(=O)NC2CCCC2)c1	-4.39%	0%	-22.8%	4.85%	1.98%	1.6%	20.5%	6.03%	7.29%	11.1%	-0.609%
COc1cccc(S(=O)(=O)NC(=O)COc2c(C)cccc2C)c1	-5.17%	7.79%	-10.1%	-4.14%	-2.81%	2.13%	6.08%	10.3%	0%	12.2%	-4.1%
O=C(c1cnoc1)N1CCC[C@]2(C[C@H](Oc3ncccc3F)CO2)C1	-4.36%	-30.1%	-3.76%	25%	9.72%	-5.59%	11.7%	9.74%	4.17%	8.64%	-3.75%
CCN1C[C@H]2CCN(C(C)=O)CC[C@H]2S1(=O)=O	-0.139%	9.33%	-6.04%	-0.534%	-5.7%	-5.81%	19.6%	1.4%	0%	5.13%	-7.45%
Cn1ccnc1CN1CCC2(CC(=O)N(c3cccc(F)c3)C2)C1 (stereo not given)	1.4%	10.4%	15%	-4.43%	-7.2%	7.1%	14.8%	6.27%	7.41%	14.1%	-7.71%
CCN1CCN(S(=O)(=O)c2cc(C)c(Cl)cc2Cl)CC1	-6.87%	-2.6%	4.8%	4.35%	-2.85%	1.38%	-0.166%	13.9%	-3.23%	-6.17%	4.8%
O=C1[C@H]2CN(Cc3nccs3)C[C@H]2CN1c1ccsc1	-6.53%	0%	8.27%	-7.06%	-2.25%	0.319%	12.4%	-3.04%	-1.08%	2.56%	-0.738%
CN(C)C(=O)CNC(=O)Nc1cccc(Cl)c1SC(F)F	-3.28%	1.39%	2.42%	11.5%	-7.09%	1.77%	1.05%	-0.391%	1.05%	-2.56%	0.00979%
O=C(c1cccnc1-n1cncn1)N1CCN(CC2CC2)CC1	-2.35%	16.2%	-2.56%	20.3%	5.79%	1.91%	11.9%	1.6%	3.7%	9.76%	-2.97%
c1ccc(N2CCCC3(COCCN(c4nccs4)C3)C2)nc1 (stereo not given)	0.192%	0%	-5.45%	16.4%	11.7%	0.399%	16%	31.6%	16.7%	23.5%	10.7%
O=C(O)CC1CN(Cc2ccccc2)CCO1 (stereo not given)	-6.06%	5.41%	5.19%	-3.59%	-5.27%	2.08%	14.3%	6.89%	8.91%	8.54%	-5.29%
COc1cccc2cc(CNC(C)(C)C(=O)N3CCC(O)CC3)oc12	-4.3%	5.06%	-3.21%	-2.38%	7.08%	-0.76%	-6.14%	-31.3%	6.4%	3.8%	-3.05%
N#Cc1ccc(C(=O)N2CCC3(CC2)C(=O)Nc2ccccc23)cn1	-4.93%	8.11%	0.0753%	1.98%	-0.684%	2.73%	9.87%	0.335%	10.8%	18.5%	-4.78%
